A selection: hits, their analogues and other compounds. The true share with any hit is near 3%.
ATG4B inh: ATG4B protease inhibitors, primary screen, biochemical, fluorescence, uHTS | Cysteine protease ATG4B (Homo sapiens), Q9Y4P1 | ATG4B cleavage of LC3-PLA2, NBD-HPC fluorescence, 1 h | inhibition, % at 8.33 µM | hit rate 0.51% among 340,000; in the data active = inhibition above about 40%
PAFAH1B3 inh: PAFAH1B3 enzyme inhibitors, primary screen, biochemical, fluorescence polarization, human; inhibition, % at 3.39 µM; recombinant PAFAH1B3, FP-rhodamine probe; hit rate 0.28% among 340,000; Platelet-activating factor acetylhydrolase IB subunit alpha1 (Homo sapiens), Q15102;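 active = inhibition above the screen-wide average of all tested compounds plus 3 SD, cut at about 25% in these data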;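 also: 0% = enzyme with DMSO only and 100% = wells lacking PAFAH1B3 protein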
Target sequence (Q15102 whole entry, looked up): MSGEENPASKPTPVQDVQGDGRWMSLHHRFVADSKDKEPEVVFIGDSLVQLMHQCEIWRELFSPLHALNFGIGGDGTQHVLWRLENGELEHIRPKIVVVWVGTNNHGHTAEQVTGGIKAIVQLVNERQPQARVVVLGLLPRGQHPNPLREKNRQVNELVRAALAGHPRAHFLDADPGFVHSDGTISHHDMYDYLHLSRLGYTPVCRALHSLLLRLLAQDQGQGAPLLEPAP
DAGLB inh: DAGLB lipase inhibitors, primary screen, biochemical, fluorescence, HTS; Diacylglycerol lipase-beta (Homo sapiens), Q8NCG7; AID 504411, 2011; inhibition, % at 5.17 µM; HEK293T DAGLB membrane lysate, EnzChek fluorogenic substrate; hit rate 0.059% among 340,000; in the data active = inhibition above about 34%;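 also: 0% = enzyme with vehicle and 100% = wells lacking enzyme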
PAFAH1B2 inh: PAFAH1B2 enzyme inhibitors, primary screen, biochemical, fluorescence polarization, human; recombinant PAFAH1B2, FP-rhodamine activity probe; hit rate 1.2% among 340,000; Platelet-activating factor acetylhydrolase IB subunit alpha2 (Homo sapiens), P68402; inhibition, % at 3.39 µM;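 active = inhibition above the mean of all tested compounds plus 3 SD, cut at about 24% in these data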;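 also: 0% = enzyme with DMSO and 100% = wells lacking PAFAH1B2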
Target sequence (P68402 whole entry, looked up): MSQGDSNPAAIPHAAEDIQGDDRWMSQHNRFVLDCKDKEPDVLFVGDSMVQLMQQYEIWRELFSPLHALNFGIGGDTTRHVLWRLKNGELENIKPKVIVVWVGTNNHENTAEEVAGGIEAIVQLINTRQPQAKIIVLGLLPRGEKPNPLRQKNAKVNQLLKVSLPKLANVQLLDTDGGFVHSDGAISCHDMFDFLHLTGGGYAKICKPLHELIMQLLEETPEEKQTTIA
pPAFAH FP inh: pPAFAH enzyme inhibitors, primary screen, biochemical, fluorescence polarization, human. inhibition, % at 3.39 µM. Platelet-activating factor acetylhydrolase (Homo sapiens), Q13093. recombinant pPAFAH, FP-rhodamine probe fluorescence polarization. hit rate 1.5% among 330,000. AID 463082, 2010;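 active = inhibition above the mean inhibition across the screen plus 3 SD, cut at about 25% in these data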;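 also: inhibitors block binding of the rhodamine activity-based probe so polarization drops; 0% = enzyme with DMSO and 100% = wells lacking pPAFAH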
PAFAH2 FP inh: PAFAH2 enzyme inhibitors, primary screen, biochemical, fluorescence polarization, human. inhibition, % at 3.39 µM. Platelet-activating factor acetylhydrolase 2, cytoplasmic (Homo sapiens), Q99487. hit rate 0.99% among 340,000. recombinant PAFAH2, FP-rhodamine activity probe;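 active = inhibition above the mean over all tested compounds plus 3 SD, cut at about 30% in these data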;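 also: inhibitors block probe labeling of enzyme so polarization drops; 0% = enzyme with DMSO and 100% = wells lacking PAFAH2 protein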
PAFAH2 FP conf: PAFAH2 enzyme inhibitors, confirmation, biochemical, fluorescence polarization, human; shares compounds with PAFAH2 FP inh; inhibition, % at 3.39 µM; recombinant PAFAH2, FP-rhodamine activity probe; hit rate 65% among 2,300; AID 493030, 2011;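 active = mean inhibition over three repeats above a set limit taken from the earlier primary screen, cut at about 30% in these data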;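 also: inhibitor blocks binding of rhodamine activity probe so polarization falls; 0% = enzyme with DMSO and 100% = wells lacking PAFAH2 protein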
Numbers without * were called inactive; / = no result given; + = active, no number.

SMILES	ATG4B inh	PAFAH1B3 inh	DAGLB inh	PAFAH1B2 inh	pPAFAH FP inh	PAFAH2 FP inh	PAFAH2 FP conf
CCCNC(=O)COC(=O)/C=C/c1cccc(F)c1	-12	3	0	7	6	33*	20
CCN(CC)S(=O)(=O)c1cccc(NC(=O)COC(=O)C2CC3C=CC2C3)c1 (stereo not drawn)	-12	-3	1	3	20	38*	26
COc1ccc(NC(=O)COC(=O)c2cc3c(s2)CCC3)cc1	-48	4	-5	-3	12	77*	82*
Cc1ccc(NC(=O)COC(=O)c2c[nH]c3ccccc23)cc1C	-11	4	-3	4	19	71*	71*
CCN(CC)c1ccc(C(=O)OCC(=O)Nc2sccc2C#N)cc1	3	-6	-2	-3	9	47*	54*
Cc1sc2nc(-c3ccccc3)oc(=O)c2c1C	35	6	-14	2	3	81*	65*
CCOC(=O)c1ccccc1NC(=O)COC(=O)c1ccc(OCC(=O)N2CCOCC2)c(OCC)c1	-10	-1	0	-5	/	35*	24
Cc1ccc(NC(=O)COC(=O)c2cccc(N3C(=O)c4ccccc4C3=O)c2)cc1	0	2	0	3	11	38*	27
O=S(=O)(c1ccc2c(c1)CCC2)N1CCNCC1	4	4	-1	3	/	-5	/
Cc1cccc(C(=O)O/N=C(\N)Cc2ccc([N+](=O)[O-])cc2)c1	-1	5	-8	0	15	37*	30
COc1cc(/C=C2\N=C(c3ccccc3)OC2=O)ccc1OCc1c(C)no[n+]1[O-]	32	-1	1	3	4	1	/
N#C/C(=C\c1ccc(OCc2ccc(F)cc2)cc1)C(=O)Nc1cccc(C(=O)O)c1	-1	4	2	6	1	-22	/
Cc1ccc(C(=O)OCC(=O)N2CCc3ccccc32)cc1	-7	4	-7	0	3	63*	63*
COc1cccc(/C=C/C(=O)OCC(=O)Nc2cccc(S(=O)(=O)N3CCCCC3)c2)c1OC	-6	-1	-2	-1	4	39*	55*
CN(C(=O)COC(=O)c1ccc(NS(=O)(=O)c2cccs2)cc1)C1CCCCC1	-4	12	1	0	22	70*	72*
COc1cc(SC)ccc1C(=O)OCC(=O)NCC(C)C	7	13	3	2	13	45*	28
CC1=CCC2([N+](=O)[O-])CN(CC(=O)O)CC1([N+](=O)[O-])C2 (stereo not drawn)	6	8	0	-2	2	2	/
COc1cc2c(cc1OC)C(c1cccc(Br)c1)CC(=O)N2 (stereo not drawn)	0	2	2	5	/	-1	/
COc1cc(CN2CC(=O)N(c3ccc(C)cc3)C2=S)cc(OC)c1OC	-9	2	0	1	6	3	/
O=C(OCc1nnc(-c2ccc(Cl)cc2)o1)c1ccncc1	-10	4	3	-1	5	1	/
O=C(OCc1nnc(-c2ccccc2)o1)c1cccc(S(=O)(=O)N2CCOCC2)c1	-5	-6	-1	-2	4	57*	40*
CC(C)c1ccccc1NC(=O)COC(=O)c1ccc(Cl)c(S(=O)(=O)N2CCCCCC2)c1	-9	-5	-5	-1	2	10	/
Cc1occc1C(=O)N/N=C/c1c(O)ccc2ccccc12	-7	24	5	9	13	18	/
CCCn1c(SCC(=O)Nc2cc(S(=O)(=O)N3CCCCC3)ccc2C)n[nH]c1=O	1	-1	0	0	0	-2	/
Cc1ccsc1C(=O)OCC(=O)NCc1ccc(Cl)cc1	1	4	-7	-1	12	39*	40*
SMILES	ATG4B inh	PAFAH1B3 inh	DAGLB inh	PAFAH1B2 inh	pPAFAH FP inh	PAFAH2 FP inh	PAFAH2 FP conf
Cc1ccc(NC(=O)COC(=O)c2ccc(CN3CCCC3=O)cc2)cc1C	-16	9	2	0	/	92*	85*
COc1cccc(NC(=O)CN(C)C(=O)c2ccc(NS(=O)(=O)c3ccc(F)cc3)cc2)c1	-5	7	-5	1	4	4	/
Cc1cccc(NC(=O)C2CCN(C(=O)[C@@H]3Cc4ccccc4CN3)CC2)c1	4	0	2	1	4	-7	/
COCCCNC(=O)Cc1c(C)c2c(cc(C)c3c(C(C)(C)C)coc32)oc1=O	-1	6	-2	9	12	33*	20
O=C(COC(=O)C1CC2CCCC(C1)C2=O)Nc1ccccc1 (stereo not drawn)	-5	11	-6	1	2	64*	60*
CCCN(CCC)CCCNC(=O)C1CCC(CNS(=O)(=O)c2cccc3nsnc23)CC1 (stereo not drawn)	-17	4	1	4	1	6	/
O=C(CSc1nc(C(F)(F)F)cc(=O)[nH]1)N1CCC(Cc2ccccc2)CC1	14	3	4	1	5	4	/
COc1ccc(C(=O)NCC(=O)OCC(=O)NC23CC4CC(CC(C4)C2)C3)cc1	-5	3	-1	7	5	58*	44*
CN(C(=O)COC(=O)/C=C/c1cccs1)C1CCCCC1	-2	1	-2	0	2	75*	73*
CC(=O)Nc1ccc(NC(=O)CC(C)n2ccnc2)cc1 (stereo not drawn)	0	-3	-1	0	3	+	5
CCCNC(=O)CN1C(=O)NC(c2ccccc2)(c2ccccc2)C1=O	-1	6	0	2	1	-9	/
CC(CNC(=O)COC(=O)c1ccco1)c1ccccc1 (stereo not drawn)	-4	3	-1	0	2	57*	48*
O=C1/C(=C/c2ccccn2)SC(=S)N1Nc1ncc(C(F)(F)F)cc1Cl	5	11	4	19	/	37*	18
O=c1c2c(n3cnnc3n1-c1ccccc1)-c1ccccc1CC21CCCCC1	-11	8	-1	15	-5	8	/
COc1ccc(/C=C/S(=O)(=O)NCc2ccccc2)cc1OC	-4	7	1	-4	-2	3	/
